From the supplement of paper PMC11732987, “Enantioselective OTUD7B fragment discovery through chemoproteomics screening and high-throughput optimisation” (Communications Chemistry, 2025)

Legend:
Assay in all cases: log2 ratio of Biotin-Ahx-Ub-VS probe labelling (compound/DMSO); higher = less target engagement, active = hit call of the paper (q ≤ 0.05, log2 ratio ≤ -1)
Conditions in all cases: treatment time: 3 h
[1] = compound: CCC1N(CCc2sccc12)C(=O)CCl
Outline: (§1)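 For activity-based profiling, 495 µg portions of HEK293T lysate in Tris/CHAPS/IGEPAL buffer with protease inhibitors were treated in triplicate with compound at 50 or 200 µM or with DMSO for 3 h. A 1 h incubation with Biotin-Ahx-Ub-VS (0.5 µM final) followed, then NeutrAvidin enrichment, LysC and trypsin digestion and diaPASEF LC-MS/MS. The compound/DMSO base-two log ratios were averaged from median-normalised label-free quantities using an unpaired t-test. Proteins needed at least 2 unique peptides to be included.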

[2] = compound: CN1c2ccccc2C(CS1(=O)=O)NC(=O)CCl
Outline: as §1

[3] = compound: Cl.ClCC(=O)N1CCc2ncncc2C1
Outline: as §1

[4] = compound: Cl.Cn1ncc2C(CCCc12)NC(=O)CCl
Outline: as §1

[5] = compound: ClCC(=O)NC1CCOc2ccccc12
Outline: as §1

[6] = compound: ClCC(=O)NC1CCCc2ccccc12
Outline: (§2)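 HEK293T lysate (495 µg per sample, in Tris/CHAPS/IGEPAL buffer with protease inhibitors) was treated in triplicate with compound over a concentration series or DMSO for 3 h, then with Biotin-Ahx-Ub-VS (0.5 µM final) for 1 h. Labelled DUBs were NeutrAvidin-enriched, digested with LysC and trypsin, and run by diaPASEF LC-MS/MS. Spectronaut label-free protein quantities were global-median-normalised. Values are average log2 ratios compound/DMSO from an unpaired t-test, using proteins with ≥2 unique peptides.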

[7] = compound: ClCC(=O)N[C@@H]1CCCc2ccccc12
Outline: as §2

[8] = compound: ClCC(=O)N[C@H]1CCCc2ccccc12
Outline: as §2

[9] = compound: CCC1N(CCc2cc(OC)c(Cl)cc12)C(=O)CCl
Outline: as §1

[10] = compound: CCCC1N(CCc2cc(OC)c(OC)cc12)C(=O)CCl
Outline: as §1

[11] = compound: CN(Cc1cccc(Br)c1)C(=O)CCl
Outline: as §1

[12] = compound: CN(Cc1cccc(OCc2ccccc2C)c1)C(=O)CCl
Outline: as §1

[13] = compound: CN(Cc1ccccc1)C(=O)CCl
Outline: as §1

[14] = compound: COc1ccc(CN(C)C(=O)CCl)cc1
Outline: as §1

[15] = compound: COc1cccc(CN(CCCc2ccccc2)C(=O)CCl)c1
Outline: as §1

[16] = compound: ClCC(=O)N1CCc2cc(Cl)c(Cl)cc2C1
Outline: as §1

[17] = compound: ClCC(=O)N1CCc2nc(ncc2C1)-c1ccccc1
Outline: as §1

[18] = compound: ClCC(=O)N1CCc2nocc2C1
Outline: as §1

[19] = compound: ClCC(=O)N1CCc2scc(Br)c2C1
Outline: as §1

[20] = compound: ClCC(=O)NC(C1CCCC1)c1cccs1
Outline: as §1

Measured: log2 ratio of Biotin-Ahx-Ub-VS probe labelling

BAP1 (UniProt Q92560)
Chain of UniProt Q92560 (Q92560 whole entry): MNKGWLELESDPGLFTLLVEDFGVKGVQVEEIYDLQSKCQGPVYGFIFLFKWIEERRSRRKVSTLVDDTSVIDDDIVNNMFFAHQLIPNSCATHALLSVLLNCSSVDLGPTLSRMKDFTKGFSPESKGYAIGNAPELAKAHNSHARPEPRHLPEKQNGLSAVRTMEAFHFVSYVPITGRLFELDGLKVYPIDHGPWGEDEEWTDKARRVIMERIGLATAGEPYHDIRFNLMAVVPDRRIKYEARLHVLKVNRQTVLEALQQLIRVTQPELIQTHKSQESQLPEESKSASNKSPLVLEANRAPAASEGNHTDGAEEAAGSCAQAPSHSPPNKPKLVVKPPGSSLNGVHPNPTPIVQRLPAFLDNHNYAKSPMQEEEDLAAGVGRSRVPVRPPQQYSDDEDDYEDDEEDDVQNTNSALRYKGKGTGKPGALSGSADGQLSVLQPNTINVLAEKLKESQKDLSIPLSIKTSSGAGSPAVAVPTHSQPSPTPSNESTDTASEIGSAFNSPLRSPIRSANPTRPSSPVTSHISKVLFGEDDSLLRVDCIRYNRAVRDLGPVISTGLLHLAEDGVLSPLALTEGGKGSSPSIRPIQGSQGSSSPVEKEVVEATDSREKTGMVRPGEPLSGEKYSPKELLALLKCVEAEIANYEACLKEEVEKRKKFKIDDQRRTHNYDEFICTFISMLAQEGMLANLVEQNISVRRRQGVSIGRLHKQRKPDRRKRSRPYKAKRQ
active: [2]; compound concentration: 200uM -2.09 | [3]; compound concentration: 200uM -1.04 | [4]; compound concentration: 200uM -1.03 | [5]; compound concentration: 200uM -2.15 | [6]; compound concentration: 200uM -1.34 | [7]; compound concentration: 200uM -1.54 | [8]; compound concentration: 200uM -1.39 | [11]; compound concentration: 200uM -2.12 | [12]; compound concentration: 50uM -1.42 | [12]; compound concentration: 200uM -3.08 | [13]; compound concentration: 200uM -2.17 | [14]; compound concentration: 200uM -1.9 | [15]; compound concentration: 50uM -1.04 | [15]; compound concentration: 200uM -3.18 | [16]; compound concentration: 200uM -1.76 | [17]; compound concentration: 200uM -1.91 | [18]; compound concentration: 200uM -1.16 | [19]; compound concentration: 200uM -1.68 | [20]; compound concentration: 200uM -2.92
inactive: [1]; compound concentration: 50uM -0.142 | [1]; compound concentration: 200uM -0.347 | [2]; compound concentration: 50uM -0.805 | [3]; compound concentration: 50uM -0.468 | [4]; compound concentration: 50uM -0.38 | [5]; compound concentration: 50uM -0.598 | [6]; compound concentration: 0.78uM -0.121 | [6]; compound concentration: 1.56uM 0.0581 | [6]; compound concentration: 3.13uM -0.0976 | [6]; compound concentration: 6.25uM -0.0118 | [6]; compound concentration: 12.5uM -0.122 | [6]; compound concentration: 25uM -0.306 | [6]; compound concentration: 50uM -0.368 | [6]; compound concentration: 100uM -0.762 | [7]; compound concentration: 0.78uM -0.169 | [7]; compound concentration: 1.56uM -0.0659 | [7]; compound concentration: 3.13uM -0.0706 | [7]; compound concentration: 6.25uM -0.137 | [7]; compound concentration: 12.5uM -0.178 | [7]; compound concentration: 25uM -0.163 | [7]; compound concentration: 50uM -0.418 | [7]; compound concentration: 100uM -0.683 | [8]; compound concentration: 0.78uM -0.119 | [8]; compound concentration: 1.56uM -0.0453 | [8]; compound concentration: 3.13uM -0.0819 | [8]; compound concentration: 6.25uM 0.12 | [8]; compound concentration: 12.5uM -0.18 | [8]; compound concentration: 25uM -0.239 | [8]; compound concentration: 50uM -0.305 | [8]; compound concentration: 100uM -0.756 | [9]; compound concentration: 50uM -0.0732 | [9]; compound concentration: 200uM -0.717 | [10]; compound concentration: 50uM -0.385 | [10]; compound concentration: 200uM -0.766 | [11]; compound concentration: 50uM -0.773 | [13]; compound concentration: 50uM -0.833 | [14]; compound concentration: 50uM -0.731 | [16]; compound concentration: 50uM -0.373 | [17]; compound concentration: 50uM -0.341 | [18]; compound concentration: 50uM -0.448 | [19]; compound concentration: 50uM -0.426 | [20]; compound concentration: 50uM -0.924

OTUB1 (UniProt Q96FW1)
Chain of UniProt Q96FW1 (Q96FW1 whole entry): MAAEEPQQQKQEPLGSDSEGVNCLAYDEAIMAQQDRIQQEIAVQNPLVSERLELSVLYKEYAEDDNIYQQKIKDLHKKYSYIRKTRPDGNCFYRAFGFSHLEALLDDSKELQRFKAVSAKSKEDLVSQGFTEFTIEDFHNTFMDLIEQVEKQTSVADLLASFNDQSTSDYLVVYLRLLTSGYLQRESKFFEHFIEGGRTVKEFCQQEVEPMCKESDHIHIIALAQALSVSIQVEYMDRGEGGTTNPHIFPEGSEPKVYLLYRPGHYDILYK
inactive: [1]; compound concentration: 50uM -0.117 | [1]; compound concentration: 200uM -0.154 | [2]; compound concentration: 50uM -0.275 | [2]; compound concentration: 200uM -0.196 | [3]; compound concentration: 50uM -0.211 | [3]; compound concentration: 200uM -0.426 | [4]; compound concentration: 50uM 0.106 | [4]; compound concentration: 200uM -0.247 | [5]; compound concentration: 50uM -0.281 | [5]; compound concentration: 200uM -0.037 | [6]; compound concentration: 0.78uM -0.196 | [6]; compound concentration: 1.56uM -0.0742 | [6]; compound concentration: 3.13uM -0.226 | [6]; compound concentration: 6.25uM -0.309 | [6]; compound concentration: 12.5uM -0.314 | [6]; compound concentration: 25uM -0.147 | [6]; compound concentration: 50uM -0.404 | [6]; compound concentration: 100uM -0.172 | [6]; compound concentration: 200uM -0.492 | [7]; compound concentration: 0.78uM 0.0648 | [7]; compound concentration: 1.56uM -0.00906 | [7]; compound concentration: 3.13uM -0.216 | [7]; compound concentration: 6.25uM -0.197 | [7]; compound concentration: 12.5uM -0.122 | [7]; compound concentration: 25uM -0.199 | [7]; compound concentration: 50uM -0.236 | [7]; compound concentration: 100uM -0.0374 | [7]; compound concentration: 200uM -0.142 | [8]; compound concentration: 0.78uM -0.244 | [8]; compound concentration: 1.56uM -0.103 | [8]; compound concentration: 3.13uM -0.28 | [8]; compound concentration: 6.25uM -0.301 | [8]; compound concentration: 12.5uM -0.188 | [8]; compound concentration: 25uM -0.119 | [8]; compound concentration: 50uM -0.16 | [8]; compound concentration: 100uM -0.00187 | [8]; compound concentration: 200uM -0.123 | [9]; compound concentration: 50uM 0.198 | [9]; compound concentration: 200uM -0.422 | [10]; compound concentration: 50uM -0.107 | [10]; compound concentration: 200uM -0.0707 | [11]; compound concentration: 50uM 0.0635 | [11]; compound concentration: 200uM 0.0164 | [12]; compound concentration: 50uM -0.366 | [12]; compound concentration: 200uM 0.0592 | [13]; compound concentration: 50uM -0.0602 | [13]; compound concentration: 200uM -0.159 | [14]; compound concentration: 50uM -0.0667 | [14]; compound concentration: 200uM -0.232 | [15]; compound concentration: 50uM -0.125 | [15]; compound concentration: 200uM -0.389 | [16]; compound concentration: 50uM 0.182 | [16]; compound concentration: 200uM -0.161 | [17]; compound concentration: 50uM -0.0139 | [17]; compound concentration: 200uM -0.309 | [18]; compound concentration: 50uM -0.139 | [18]; compound concentration: 200uM -0.129 | [19]; compound concentration: 50uM 0.0181 | [19]; compound concentration: 200uM -0.0887 | [20]; compound concentration: 50uM 0.00867
